Source: PubChem (Johns Hopkins Ion Channel Center)
An excerpt weighted towards active compounds, which were near 1.6% of everything screened.
KCNQ2 inh: inhibitors of rat KCNQ2 potassium channel; O88943; CHO-K1 KCNQ2, FluxOR thallium flux, 20 min; active compounds read low; B-score at 10 µM; actives 1.1% (n = 310,000);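 active = fluorescence ratio B-score at most minus 3 library SDs, with starting brightness B-score within 2 library SDs, cut at about -5.5 in these data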
Target sequence (O88943 whole entry, looked up): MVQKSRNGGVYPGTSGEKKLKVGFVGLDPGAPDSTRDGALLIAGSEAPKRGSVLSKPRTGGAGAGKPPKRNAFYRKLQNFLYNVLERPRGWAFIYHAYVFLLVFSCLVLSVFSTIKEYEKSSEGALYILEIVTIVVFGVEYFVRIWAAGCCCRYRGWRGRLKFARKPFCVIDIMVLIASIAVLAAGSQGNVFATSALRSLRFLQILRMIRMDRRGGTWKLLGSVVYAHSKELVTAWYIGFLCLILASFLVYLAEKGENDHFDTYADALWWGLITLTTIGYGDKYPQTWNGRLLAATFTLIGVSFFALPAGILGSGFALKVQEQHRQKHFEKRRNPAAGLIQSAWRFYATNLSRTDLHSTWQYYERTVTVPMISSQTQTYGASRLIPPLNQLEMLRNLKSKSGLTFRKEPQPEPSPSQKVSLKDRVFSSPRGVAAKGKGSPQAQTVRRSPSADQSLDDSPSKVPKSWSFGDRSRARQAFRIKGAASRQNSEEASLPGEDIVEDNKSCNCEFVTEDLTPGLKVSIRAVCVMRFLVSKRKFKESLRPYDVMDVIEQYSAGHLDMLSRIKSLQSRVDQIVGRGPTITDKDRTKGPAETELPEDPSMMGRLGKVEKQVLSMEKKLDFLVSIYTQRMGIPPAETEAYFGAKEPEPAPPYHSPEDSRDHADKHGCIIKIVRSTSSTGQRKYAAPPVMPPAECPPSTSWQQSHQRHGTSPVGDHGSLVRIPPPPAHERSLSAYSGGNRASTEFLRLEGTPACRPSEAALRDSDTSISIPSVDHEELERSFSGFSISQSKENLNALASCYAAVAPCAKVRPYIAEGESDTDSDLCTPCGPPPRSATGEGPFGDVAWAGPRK
KCNQ2 pot: potentiators of rat KCNQ2 potassium channel. O88943. CHO-K1 KCNQ2, FluxOR thallium flux fluorescence; active compounds read high. B-score at 10 µM. actives 0.54% (n = 310,000). AID 2239;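 active = fluorescence ratio B-score at least 3 SD of library B-scores, with initial fluorescence B-score within 3 of them, cut at about 5.3 in these data; same plate scores as AID 2156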;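 note: B-score of peak minus minimum over baseline fluorescence ratio after K+ and Tl+ stimulus; positive B-score means potentiation of KCNQ2 with more thallium influx and brighter signal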
Kir21 confirm: confirmation of mouse Kir2.1 potassium channel inhibitors | shares compounds with KCNQ2 pot | Kir2.1-expressing cells, FluxOR thallium flux fluorescence; active compounds read low | Tl flux remaining, % of negative control (active compounds read low), % at 10 µM | actives 41% (n = 2,300);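 active = Primary-screen hit whose thallium flux fell at least 3 control SD below untreated wells in both duplicates, with normal baseline fluorescence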;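 note: 0% = blank wells without stimulus and 100% = stimulated no-compound controls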
HEK293 ctr: alters thallium flux in parental HEK293 cells, Kir2.1 counter-screen. FluxOR thallium flux fluorescence; 0% = unstimulated blank wells. actives 19% (n = 2,300). FluxOR signal as % of negative control (100 = no effect), % at 10 µM. shares compounds with KCNQ2 pot;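 active = dye signal at least 3 control SD above or below untreated wells in both duplicates, raw fluorescence within 3, either direction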;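 note: percent is based on the flux ratio of peak minus minimum fluorescence over baseline F0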
CHO-K1 ctr: alters thallium flux in parental CHO-K1 cells, KCNQ2 counter-screen; actives 43% (n = 1,200); FluxOR thallium flux fluorescence; zero = vehicle mean+3SD, 100% = vehicle-minus-blank window; shares compounds with KCNQ2 pot; activity increase over 3SD of controls, % at 10 µM;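 active = signal rise of at least 3 SD above the untreated control mean, in both duplicate wells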;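 note: counter screen of KCNQ2 potentiator hits so any rise reflects channel-independent effects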
KCNQ1 sel pot: tests whether KCNQ2 potentiators also act on human KCNQ1 | shares compounds with KCNQ2 pot | CHO KCNQ1 stable, FluxOR thallium flux fluorescence; beyond 3SD, as % of vehicle-control signal | activation over 3SD threshold, % at 10 µM | actives 28% (n = 1,200);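 active = fluorescence ratio rise of at least 3 SD of vehicle wells above their mean, in both replicate wells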;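 note: 0% = vehicle mean plus 3 SD and 100% = vehicle minus unstimulated blank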
KCNQ2 pot confirm: confirmation of rat KCNQ2 potassium channel potentiators; shares compounds with KCNQ2 pot; CHO-KCNQ2 cells, FluxOR thallium flux fluorescence; potentiation, less the hit threshold, % at 10 µM; actives 68% (n = 1,200); AID 2287;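 active = fluorescence ratio rising 3 SD or more over the vehicle control mean in both replicates, plus primary screen hit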;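 note: peak minus minimum thallium fluorescence divided by baseline after K/Tl stimulus; 0% = vehicle mean plus 3 SD and 100% = vehicle minus unstimulated blank difference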
Kir2-1 sel: tests whether KCNQ2 potentiators also affect mouse Kir2.1 | shares compounds with KCNQ2 pot | HEK293 Kir2.1, FluxOR thallium flux fluorescence | activity over 3SD threshold, % at 10 µM | actives 2% (n = 1,200) | AID 2345;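 active = fluorescence ratio rise of at least 3 SD above the vehicle-control mean, seen in both replicates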;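 note: 0% = vehicle mean plus 3 SD and 100% = vehicle minus no-stimulus blank window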
KCNQ2 W236L MoA: potentiates the retigabine-insensitive rat KCNQ2 W236L mutant channel. shares compounds with KCNQ2 pot. CHO KCNQ2-W236L, automated patch clamp current. current increase over 3SD of negative controls (%), active compounds read high, % at 25 µM. actives 10% (n = 940). AID 2558;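 active = current increase at least 3 SD of the untreated controls above them in both duplicate recordings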
An asterisk follows results filed as active; i = inactive; · = not tested or not shown.

SMILES | KCNQ2 inh | KCNQ2 pot | Kir21 confirm | HEK293 ctr | others
C=CCn1c(SCc2cccc(C#N)c2)nnc1-c1ccccc1O | i | 0.25 | 52%* | i
CC#CC#Cc1cccc(=O)o1 | i | 0.08 | · | ·
COc1ccccc1C(=O)Nc1ccncc1 | i | · | · | ·
c1nc2nc3c(c(N4CCOCC4)n2n1)CCCC3 | i | 17* | i | i
CCOC(=O)c1c(-c2cccs2)csc1NC(=O)CCCC(=O)O | i | 0.46 | · | ·
Cc1ccc(Oc2ccc(NC(=O)c3ccco3)cc2)cc1 | i | 14* | i | 73%* | CHO-K1 ctr=-7;KCNQ1 sel pot=-30;KCNQ2 pot confirm=33*;Kir2-1 sel=-43;KCNQ2 W236L MoA=19%*
CC(C)(Oc1ccc(Cl)cc1)C(=O)NC1CC1 | i | 2.4 | · | ·
O=C(Nc1ccc(Br)cc1)C1OCCc2ccccc21 (stereo not given) | i | · | · | ·
S=c1[nH]c2cc(-c3ccccc3)ccc2o1 | i | 18* | i | 500%* | CHO-K1 ctr=-17;KCNQ1 sel pot=-6;KCNQ2 pot confirm=100*;Kir2-1 sel=3.9*;KCNQ2 W236L MoA=i
Nc1cc(Cl)ccc1C(=O)OCC(=O)NC1CCCCC1 | i | · | · | ·
Cc1c(C(=O)N(C)Cc2ccc(OC(F)F)cc2)oc2ccccc12 | i | · | · | ·
CC(C)C(CCNC1CCN(C)CC1)c1ccc(Cl)cc1 (stereo not given) | i | · | · | ·
COc1ccccc1NC1=C(NC(C)=O)C(=O)c2ccccc2C1=O | i | 8* | i | i | CHO-K1 ctr=-27;KCNQ1 sel pot=-27;KCNQ2 pot confirm=4.8*;Kir2-1 sel=-32;KCNQ2 W236L MoA=i
CCOc1ccc(NC(=O)C2C3C=CC4(O3)C2C(=O)N(Cc2cccnc2)C4C(=O)NC2CCCCC2)cc1 (stereo not given) | i | 0.14 | · | ·
CC(C)(Oc1ccc(Cl)cc1)C(=O)OCC(=O)NCCc1ccccc1 | i | 1.8 | 62%* | i
Cc1ccc(C(=O)COC(=O)CN2C(=O)C3C4CCC(C4)C3C2=O)cc1C (stereo not given) | i | 0.73 | · | ·
CC(=O)C1=C(C)NC(=O)CC1c1ccc(Br)cc1 (stereo not given) | i | 1.3 | · | ·
Cc1ccc(CN2CCC(c3cc(-c4ccc(Cl)cc4)n[nH]3)CC2)cc1 | i | · | · | ·
Cc1ccc(NC2CCCN(C(=O)C3CCCCC3)C2)cc1C (stereo not given) | i | · | · | ·
CSCCC(NC(=O)c1ccc(Cl)cc1)C(=O)OCC(=O)N1CCCC1=O (stereo not given) | i | 8.8* | i | i | CHO-K1 ctr=-8;KCNQ1 sel pot=-6;KCNQ2 pot confirm=18*;Kir2-1 sel=-35;KCNQ2 W236L MoA=26%*
Cc1ccccc1C(=O)NNC(=O)C(=O)Nc1cccc(Cl)c1C | i | 14* | i | 275%* | CHO-K1 ctr=-6;KCNQ1 sel pot=-23;KCNQ2 pot confirm=21*;Kir2-1 sel=-39;KCNQ2 W236L MoA=i
CC(C)C(=O)Nc1cccc(C(=O)Nc2cc([N+](=O)[O-])ccc2F)c1 | i | 1.8 | · | ·
COc1ccc(NC(=O)CSc2nc3ccccc3c(=O)n2CCCN2CCCCC2)c(OC)c1 | i | · | 62%* | i
Cc1ccc(C(=O)N2N=C(CC(C)C)CC2(O)C(F)(F)F)o1 (stereo not given) | i | 0.68 | · | ·
CCCCN(CCCC)CCNC(=O)CN1C(=O)COc2ccc(S(=O)(=O)N3CCC(C)CC3)cc21 | i | · | · | ·
SMILES | KCNQ2 inh | KCNQ2 pot | Kir21 confirm | HEK293 ctr | others
COC(=O)[C@H]1[C@@H](C)N(Cc2ccccc2)C(=O)N[C@H]1c1ccccc1 | i | · | · | ·
COc1ccc(N2C(=O)C3CCCN3C2c2ccc(C)o2)cc1 (stereo not given) | i | 0.54 | · | ·
Cc1ccc(S(=O)(=O)c2c(N)n(NC(=O)c3ccccc3C)c3nc4ccccc4nc23)cc1 | i | 5.3 | i | i | CHO-K1 ctr=98*;KCNQ1 sel pot=-8;KCNQ2 pot confirm=-3;Kir2-1 sel=-39;KCNQ2 W236L MoA=i
C=C1C(C(=O)Nc2ccccc2)C1C(=O)Nc1ccccc1 (stereo not given) | i | 0.52 | · | ·
Cn1c(CNC(=O)C(Cc2ccccc2)NC(=O)c2cccc(F)c2)cc(=O)n(C)c1=O (stereo not given) | i | · | · | ·
COc1ccccc1/C=N\NC(=O)c1ccc(COc2ccc(C)c(C)c2)o1 | i | · | · | ·
CCOC(=O)c1c(NC(=O)COC(=O)c2nccnc2N)sc(C(=O)N(C)C)c1C | i | 1.3 | · | ·
CCCn1c(N)c(N(CCOC)C(=O)c2ccc(Cl)c([N+](=O)[O-])c2)c(=O)[nH]c1=O | i | · | · | ·
CC(C)(C)c1ccc(OCCC(=O)Nc2ccc(N3CCOCC3)cc2N2CCOCC2)cc1 | i | 8* | · | · | CHO-K1 ctr=-6;KCNQ1 sel pot=-37;KCNQ2 pot confirm=-16;Kir2-1 sel=-44
CC(C(=O)NCc1ccc2c(c1)OCO2)N1c2cccc3cccc(c23)S1(=O)=O (stereo not given) | i | 0.22 | · | ·
O=C(CN1CCCCC1)NNc1nc(-c2ccccc2)c2cc(Cl)ccc2n1 | i | 11* | i | i | CHO-K1 ctr=-15;KCNQ1 sel pot=-19;KCNQ2 pot confirm=15*;Kir2-1 sel=-35;KCNQ2 W236L MoA=i
COc1ccc(C)cc1NC(=O)C1CCCN(S(=O)(=O)c2ccc3c(c2)CCCN3C(C)=O)C1 (stereo not given) | i | · | · | ·
CCc1ccc(S(=O)(=O)NCCc2csc(-c3ccccc3)n2)s1 | i | · | · | ·
COc1cc2c(=O)n(CCC(=O)NCC3CCCO3)c(=O)n(CC(=O)Nc3ccc(C)cc3)c2cc1OC (stereo not given) | i | · | · | ·
COc1cccc(CNC(=O)Cn2c(=O)c3cccn3c3ccccc32)c1 | i | 0.03 | · | ·
Clc1cccc(NCc2nnc(SCc3ccccc3Cl)o2)c1 | i | · | · | ·
CCOC(=O)N/N=C\c1ccc([N+](=O)[O-])o1 | i | · | · | ·
COc1ccc(S(=O)(=O)N2CCC(C(=O)Nc3ccccc3N3CCCCC3)CC2)cc1OC | i | 0.13 | · | ·
COc1ccc(NC(=O)c2sc3nc(N4CCOCC4)c4c(c3c2N)CC(C)(C)OC4)cc1 | i | · | · | ·
COCCN(Cc1nc(C(c2ccccc2)c2ccccc2)no1)C(C)C | i | · | · | ·
Nc1nc2c(s1)CCCCCCCCCC2 | i | 6* | 64%* | 70%* | CHO-K1 ctr=-40;KCNQ1 sel pot=89*;KCNQ2 pot confirm=-9;Kir2-1 sel=-73;KCNQ2 W236L MoA=i
O=C1NC2(CCN(Cc3ccccc3)CC2)Oc2ccccc21 | i | · | · | ·
O=C(CC1CCC1)Nc1cccc2c([N+](=O)[O-])cccc12 | i | 9.6* | i | i | CHO-K1 ctr=-1;KCNQ1 sel pot=56*;KCNQ2 pot confirm=35*;Kir2-1 sel=-39;KCNQ2 W236L MoA=i
O=c1[nH]c2cc3c(cc2cc1C(c1nnnn1C1CCCC1)N1CCSCC1)OCCO3 (stereo not given) | i | 0.87 | · | ·
CCc1cc(-c2n[nH]c(C)c2-c2nc3ccccc3s2)c(O)cc1OCC(=O)NN | i | · | · | ·
